Screens as filed in PubChem.
Rows were chosen to be rich in hits. Some 5% of all compounds tested hit in one or more screens of this group.
PREPL inhibitor: PREPL enzyme inhibitors, primary screen, biochemical, fluorescence polarization | 0.68% of 320,000 active | recombinant PREPL, fluorescence polarization activity-based probe | Prolyl endopeptidase-like (Homo sapiens), Q4J6C6 | inhibition, % at 5.96 µM; in the data active means inhibition above about 43%;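 further: 0% = enzyme with DMSO and 100% = wells lacking enzyme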
CHT inh: inhibitors of human choline transporter CHT; High affinity choline transporter 1 (Homo sapiens), Q9GZV3; B-score at 10 µM; 0.86% of 310,000 active; CHT-expressing cells, membrane potential dye, choline response; stronger effect = lower value; AID 488975, 2010;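 active means B-score over 3 SD under the library average, and starting fluorescence ratio not unusually high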;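 further: choline stimulus applied at its EC90 after an EC20 pre-addition; B-score computed on integrated fluorescence ratio after choline addition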
AI-2 QS modul: Vibrio harveyi AI-2 quorum sensing modulators, primary screen, JMH597 strain, luminescence/OD600 ratio; 0.4% of 300,000 active; AID 2094, 2009; Vibrio harveyi JMH597 AI-2 luminescence/OD600 ratio, 9 h; stronger effect = lower value; strain lacks LuxN and CqsS sensors; 0 = neutral-control median; activity change, % at 7.5 µM; in the data active means activity change below about -75%, passing the limit was not always enough;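 further: luminescence divided by OD600 gain over 9 h not by final OD600 alone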
CHT allo act: CHT positive allosteric modulators, primary screen, cell-based, membrane potential dye, choline EC20; High affinity choline transporter 1 (Homo sapiens), Q9GZV3; CHT-expressing cells; stronger effect = higher value; LV-AA mutant CHT in HEK293 cells; B-score at 10 µM; 0.49% of 310,000 active; AID 488977, 2010;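 active means initial fluorescence not abnormally high and integrated response B-score, plate-corrected, over 3 SD above library mean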
ALR inh: inhibitors of human ALR sulfhydryl oxidase, primary screen, biochemical, H2O2 detection, HRP-luminol luminescence, single point; FAD-linked sulfhydryl oxidase ALR (Homo sapiens), P55789; purified ALR, DTT oxidation; inhibition, % (concentration not given with the values); 3.8% of 290,000 active; AID 485317, 2010;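 active means mean replicate inhibition above about 79%, with every replicate also reaching it, limit read from the data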
Target sequence (P55789 whole entry, looked up): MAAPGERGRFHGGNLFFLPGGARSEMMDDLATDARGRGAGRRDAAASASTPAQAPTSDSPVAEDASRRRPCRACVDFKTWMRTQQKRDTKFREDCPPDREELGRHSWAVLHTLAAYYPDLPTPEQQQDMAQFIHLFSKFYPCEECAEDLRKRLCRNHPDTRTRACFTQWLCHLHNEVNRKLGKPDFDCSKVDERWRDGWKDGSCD
An asterisk follows results filed as active; i = inactive; / = not tested or not shown.

SMILES	PREPL inhibitor	CHT inh	AI-2 QS modul	CHT allo act	ALR inh
O=C1CNC(=S)N1CCc1ccc(O)c(O)c1	-7.3	i	-4.9	i	99.7*
COCCN(C(=O)CNC(=O)c1cccs1)C(C(=O)NC1CCCC1)c1cccs1 (stereo not given)	-0.7	i	17.3	i	13.7
COc1ccc(N2CCN(c3ncccc3C#N)CC2)cc1	10.4	i	-2.6	i	97.3*
COc1ccc(S(=O)(=O)NCC(=O)Nc2ccc(F)cc2)cc1	-9.8	/	/	/	0.9
Cn1c(SCC(=O)NCc2ccc3c(c2)OCO3)ncc(C(=O)Nc2ccc(F)cc2)c1=O	-5.1	i	1.9	i	-13.7
CC(C)(C)NC(=O)CC1C[C@H](C(=O)N2CCCCC2)[C@@]2(CCc3ccccc3)c3[nH]c4ccccc4c3CCN2C1=O (stereo not given in full)	9.3	/	/	/	-0.7
CCN(CC)c1ccc(NC(=O)CSC(=O)c2ccccc2)cc1	12.1	/	/	/	99.2*
Cc1ccc(CNC(=O)CS(=O)Cc2nc(-c3ccccc3Cl)oc2C)cc1 (stereo not given)	-7.4	i	7.5	i	94.9*
CCN1CCN(CCNC(=O)c2ccc(CS(=O)c3ccc(Br)cc3)o2)CC1 (stereo not given)	-4.0	i	14.5	i	-1.4
Cc1ccc(C)c(S(=O)(=O)NCCC(=O)N2CCCC(C(N)=O)C2)c1 (stereo not given)	1.7	/	/	/	-36.5
COc1ccc(S(=O)(=O)NCC2CCC(C(=O)O)CC2)cc1 (stereo not given)	1.3	i	-2.8	i	7.7
CCOc1ccc(NC(=O)COc2ccc(-n3cnnn3)cc2)cc1	13.1	/	/	/	-0.6
COc1cccc(/C=N/Nc2c(Cl)cncc2Cl)c1O	-0.8	i	-0.6	i	-13.0
c1ccc(CNc2ncnc3sc4c(c23)CCCC4)nc1	0.3	i	5.1	i	96.4*
COc1ccc(NC(=O)CN2C(=O)CSC(C)C2=O)c(OC)c1 (stereo not given)	0.0	i	13.7	i	-6.8
CC(=O)Nc1ccc2c(c1)OCCO2	-7.4	i	24.7	i	/
Cc1ccccc1NC(=O)c1ccc2c(c1)C(=O)N(CC(C)C)C2=O	-3.5	i	25.4	i	-2.3
O=C(O)CSc1nnc(-c2ccc(Cl)cc2)n1-c1ccccc1	1.4	i	27.0	i	85.5*
COCCn1c(SCC(=O)N2CCCc3ccccc32)nc2c(c1=O)SC(C)C2 (stereo not given)	12.8	i	35.1	i	72.6
Cc1ccc(-c2nc(CS(=O)CC(=O)NC3CC3)c(C)o2)cc1 (stereo not given)	-9.9	i	18.6	i	98.9*
Cc1cc(SCC(=O)N/N=C/c2ccc(C(=O)O)cc2)nc2ccccc12	-8.5	i	4.0	i	99.3*
Cc1ccccc1CSc1nccn1-c1ccccc1	-8.6	i	0.8	i	98.6*
CCOc1cc(/C=C2\NC(=S)N(c3c(C)n(C)n(-c4ccccc4)c3=O)C2=O)ccc1O	-3.6	i	11.6	i	98.6*
Nc1nc(SCC(=O)c2cccc([N+](=O)[O-])c2)n[nH]1	-1.3	i	4.2	i	82.8*
CC(C)(C)c1ccc(C(=O)N2CCCC2c2cccs2)cc1 (stereo not given)	-3.9	i	13.1	i	-25.4
CN(CCO)C(=O)C(c1ccccc1)c1ccccc1	-2.4	i	26.9	i	-13.1
COC(CNC(=O)C(=O)Nc1cc2c3c(c1)CC(=O)N3CCC2)OC	2.3	i	20.5	i	-3.0
O=c1c(-c2ccc(O)cc2)coc2cc(OC3OC(CO)C(O)C(O)C3O)ccc12 (stereo not given)	17.4	i	26.4	i	99.3*
O=C(CC1CC2CCC1C2)OCC(=O)c1c[nH]c2ccccc12 (stereo not given)	3.3	i	-83.9*	i	-3.6
Nc1nc(N2CCN(C(c3ccccc3)c3ccccc3)CC2)n[nH]1	2.4	i	8.2	i	15.5
